Measured values reported in PMC4336329 (PLoS ONE, 2015).
Hit rate of the full screen: of about 310,000 compounds, about 14,000 (4.5%) showed an effect of 50% or more. Effects have a minus sign here. Many of the other results were omitted from the sample, so strong results are more common in it than they were.

Each compound was assayed against human ether-à-go-go-related gene (hERG) potassium channel (human, UniProt Q12809) (assay: primary screen, population patch clamp on CHO cells stably expressing hERG; higher = less effect of the substance).
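Further: peak tail current of the secondary pulse compared with the same well before compound.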

Chain of human ether-à-go-go-related gene (hERG) potassium channel (Q12809 whole entry, looked up): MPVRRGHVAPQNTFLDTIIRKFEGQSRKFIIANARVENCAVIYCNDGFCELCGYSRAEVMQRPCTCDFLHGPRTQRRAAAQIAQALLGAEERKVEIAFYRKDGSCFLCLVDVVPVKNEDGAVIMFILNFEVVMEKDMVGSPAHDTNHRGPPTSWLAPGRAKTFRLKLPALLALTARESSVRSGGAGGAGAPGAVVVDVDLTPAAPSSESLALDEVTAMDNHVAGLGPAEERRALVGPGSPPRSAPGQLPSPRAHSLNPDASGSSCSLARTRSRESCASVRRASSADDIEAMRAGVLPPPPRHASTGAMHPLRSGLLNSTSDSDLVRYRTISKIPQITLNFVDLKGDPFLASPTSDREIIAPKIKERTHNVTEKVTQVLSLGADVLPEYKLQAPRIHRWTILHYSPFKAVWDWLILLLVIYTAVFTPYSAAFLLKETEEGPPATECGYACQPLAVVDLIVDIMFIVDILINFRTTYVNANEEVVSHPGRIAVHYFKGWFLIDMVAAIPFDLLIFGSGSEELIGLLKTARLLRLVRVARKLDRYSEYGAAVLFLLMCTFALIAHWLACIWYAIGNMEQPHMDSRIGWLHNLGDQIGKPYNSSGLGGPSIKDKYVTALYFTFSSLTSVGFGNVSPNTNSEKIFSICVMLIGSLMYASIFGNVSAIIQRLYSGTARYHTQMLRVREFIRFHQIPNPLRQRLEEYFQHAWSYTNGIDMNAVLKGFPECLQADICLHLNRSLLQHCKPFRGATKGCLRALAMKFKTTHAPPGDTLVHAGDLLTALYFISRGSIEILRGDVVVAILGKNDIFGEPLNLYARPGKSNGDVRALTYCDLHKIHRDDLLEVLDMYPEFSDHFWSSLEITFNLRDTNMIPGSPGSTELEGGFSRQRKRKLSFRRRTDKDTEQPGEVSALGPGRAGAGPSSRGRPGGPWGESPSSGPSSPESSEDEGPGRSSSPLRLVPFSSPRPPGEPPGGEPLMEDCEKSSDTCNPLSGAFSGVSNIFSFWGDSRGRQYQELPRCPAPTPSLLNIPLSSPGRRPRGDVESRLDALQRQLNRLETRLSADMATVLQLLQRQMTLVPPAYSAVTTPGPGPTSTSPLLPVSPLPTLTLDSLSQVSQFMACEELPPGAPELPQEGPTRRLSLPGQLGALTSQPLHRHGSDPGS

Compound | hERG current change (%, negative = inhibition) at 10uM
COC(=O)CSc1nc2c(c(=O)[nH]c(=O)n2C)n1CCC(C)C | -3.93%
Cc1ccc(C)c(N(C)S(=O)(=O)c2cccc3nsnc23)c1 | -18.4%
CC(=O)Nc1cc(C(=O)N2CCC3(CC2)OCCO3)ccc1Sc1ccc(C)cc1 | -16%
CCOc1cccc2sc(N(CCN(C)C)C(=O)c3cc4ccccc4cc3OC)nc12.Cl | -68.1%
Cc1c(C(=O)NNC(=O)c2ccccc2O)oc2ccc(Br)cc12 | 8.46%
CCCCCOc1ccc(CSc2ncn[nH]2)cc1 | -17.4%
O=C(c1cc(COc2cccc(C(F)(F)F)c2)on1)N1CCC(c2ccccc2)CC1 | 6.79%
COC(=O)C1=C(C(=O)c2ccccc2)C(c2cccs2)n2nnnc2N1 (stereo not shown) | 19.8%
Cc1c(N/C(=N/S(=O)(=O)c2ccccc2)c2ccc(Cl)cc2)c(=O)n(-c2ccccc2)n1C | -30.7%
N#CCSc1nnc(C2CCCCC2)n1Cc1ccccc1 | -11.6%
Cc1ccc(-c2nc(-c3cccnc3)sc2CC(=O)O)cc1 | 11%
CCCCN(CCCC)C(=O)c1cc(Cl)ccc1[N+](=O)[O-] | -1.4%
COc1ccc(C(C)=O)cc1COC(=O)CCNS(=O)(=O)c1ccc(C)c(C)c1 | -38.3%
Cc1ccccc1C(=O)N1CCC(C(=O)Nc2ccc3c(c2)OCO3)CC1 | 3.97%
CO/N=C(\Cn1ncc(N2CCCC2)c(Cl)c1=O)c1ccc(Cl)cc1 | -64%
CCOc1ccc(N(CC(=O)NC2CCCCC2)C(=O)CCC(=O)Nc2nc(C)cs2)cc1 | -50.6%
CC1CCN(C(=O)c2cccc(S(=O)(=O)N3CCN(c4ccccc4)CC3)c2)CC1 | 2.41%
Oc1ccc(-c2cccc(-c3ccc(O)cc3)c2)cc1 | 3.27%
COc1cccc(CN2CCN(S(=O)(=O)c3ccc(Br)cc3)CC2)c1 | -29.4%
CCC(C)N=C1Sc2nc3ccc(C)cc3cc2CN1CCOC (stereo not shown) | -79%
C=CCn1c(SCC(=O)Nc2cccc3ccccc23)nc(O)c(CC)c1=O | 3.7%
Cc1sc2nc(CSc3ccccc3)nc(N3CCOCC3)c2c1C | 2.04%
CS(=O)(=O)Nc1ccc(C2=NN(C(=O)c3ccco3)C(c3ccccc3F)C2)cc1 (stereo not shown) | -78.2%
CCn1c(-c2cc(-c3ccc(C)cc3)nc3ccccc23)n[nH]c1=S | 11.4%

Compound | hERG current change (%, negative = inhibition) at 10uM
O=C(c1ccccc1)N1CCN(CCc2ccccn2)CC1 | 8.41%
O=C(Oc1ccc(-c2nnco2)cc1)N1CCOCC1 | 1.23%
COC(=O)n1ccc(C(=O)Nc2ccccc2F)n1 | -8.09%
Cc1cc(C)c(S(=O)(=O)N2CCN(c3ccccc3)CC2)c(C)c1 | 16.5%
O=C(c1cccc(N2C(=O)C3C4C=CC(C4)C3C2=O)c1)N1CCN(c2ccccc2)CC1 (stereo not shown) | -1.68%
COC(=O)C1=C(c2ccc(C(C)=O)cc2)C[C@@H]2CC[C@H]1N2C(=O)N1CCC(O)(c2ccc(Cl)cc2)CC1 | -73.6%
Clc1cccc(Cl)c1CSc1nnc(CN2CCOCC2)n1-c1ccccc1 | -28.9%
Cc1ccc(/C=C/C(=O)OCC(=O)Nc2ccc3[nH]c(=O)[nH]c3c2)o1 | 2.52%
COc1ccc(-c2noc(CN3CCCCC3)n2)cc1OC | -1.49%
O=C(Nc1ccon1)C12CC3CC(C1)CC(n1cnc([N+](=O)[O-])n1)(C3)C2 | -50.5%
CCCCn1nc(NC(=O)COC)c2cc3cc(OC)ccc3nc21 | -53.2%
CSc1cccc(NC(=S)N2CCC(N(C)C3CCCC3)CC2)c1 | -29.2%
COc1ccc2sc3ccccc3c(=O)c2c1 | -10.1%
CCOc1ccccc1CN1CCN(Cc2ccon2)CC1CCO (stereo not shown) | -42.6%
Nc1cccc(C(=O)Nc2cccc3ncccc23)c1 | 23.8%
Cn1c(CCN2CCCCC2)nc2cc(NC(=O)COc3ccc(Cl)cc3)ccc21 | -84.8%
C=CCn1c(SCC(=O)N(CC)C2CCS(=O)(=O)C2)nnc1-c1ccccc1 (stereo not shown) | -2.7%
CCCn1c(N)c(C(=O)CSc2nnc(Cc3cccs3)n2C2CC2)c(=O)n(C)c1=O | -0.534%
CCc1c(O)nc(SCC(=O)Nc2cc(C)on2)n(-c2ccccc2)c1=O | 3.39%
COC(=O)Cn1cnc2c(C#N)c3n(c2c1=O)CCCCC3 | -8.01%
Cc1c(NS(=O)(=O)c2ccc(Cl)c(C(=O)OC(C)C(=O)NCc3ccco3)c2)c(=O)n(-c2ccccc2)n1C (stereo not shown) | -77.5%
O=C(O)c1cc(-c2ccc(Cl)cc2)n(-c2ccc(Cl)cc2)n1 | 38.2%
COc1ccc(C2=Nn3c(nnc3-c3ccco3)SC2)cc1OC | -54.1%
O=C(O)Cn1c(=O)cnc2ccccc21 | 9.56%

Compound | hERG current change (%, negative = inhibition) at 10uM
CC(C(=O)NC1CCCc2ccccc21)N1CCN(c2ccc(F)cc2)CC1 (stereo not shown) | -35.6%
CCOCCCNC(=O)c1cc(C)nn1-c1ccccc1 | 11%
CC(C)c1cc(CNC(=O)C2CCC(=O)N(CCc3ccc(Cl)cc3)C2)on1 (stereo not shown) | -68.1%
CC(C)OCC(O)CN1CCN(C(c2ccccc2)c2ccccc2)CC1.Cl (stereo not shown) | -58.1%
CC1CC2(CC(C)(C(=O)CSc3nc4ccccc4s3)OC2=O)C(=O)O1 (stereo not shown) | -1.16%
CC(=O)N1CCN=C1SCc1cccc(Cl)c1 | -3.91%
CSc1ncc(CN2CCC(C(=O)Nc3cccc(-c4cscn4)c3)CC2)cn1 | -35.7%
CC(=O)N1CCOc2ccc(S(=O)(=O)N3CCC(C)CC3)cc21 | 6.53%
COc1ccc2nc(NC(=O)C(NS(=O)(=O)c3cccc4nsnc34)C(C)C)sc2c1 (stereo not shown) | 10.4%
COC(=O)CCNC(=O)CCc1ccc(S(=O)(=O)N2CCCCCC2)cc1 | -12.1%
COc1ccc(CCNCc2ccc(Br)cc2)cc1OC.O=C(O)C(=O)O | -62.9%
O=C(Nc1ccnn1C1CCN(C(=O)c2cc(Cl)ccc2F)CC1)C1CCOC1 (stereo not shown) | 23.6%
CCn1cc(C(=O)N[C@@H](CCSC)C(=O)NCCO)c(=O)c2cc3c(cc21)OCO3 | 20.6%
Cl.O=C(Nc1ccccc1)OCC(CN1CCCCC1)OC(=O)Nc1ccccc1 (stereo not shown) | -60.1%
CC(C)(C)c1csc(NC(=O)c2ccncc2)n1 | -33.7%
COc1ccc(CCNC(=O)CSc2nnc3c(n2)[nH]c2ccc(F)cc23)cc1OC | 12.8%
CCN(CC)Cc1c(O)ccc2occ(C(=O)c3ccc(OC)cc3)c12 | -74.2%
Cc1cccc(OCC(=O)N2CCOCC2)c1 | 15.5%
COc1ccc(OCCn2c(=N)n(CCO)c3ccccc32)cc1.Cl | -24.2%
CCOC(=O)C1(CC2CC2)CCN(Cc2cnc(-c3ccc(OC)cc3)nc2)CC1 | -21.9%
CN(C)C/C=C(/c1ccc(Br)cc1)c1cccnc1.Cl | -71.5%
CCCNC(=O)C(Cc1ccc(C(F)(F)F)cc1)NC(=O)c1ccc2ccccc2n1 (stereo not shown) | 14%
c1cncc(CNc2ncnc3sc4c(c23)CCCC4)c1 | -78%
O=C(CSc1nc(-c2cccs2)nc2ccccc12)NC1CCS(=O)(=O)C1 (stereo not shown) | 6.45%

Compound | hERG current change (%, negative = inhibition) at 10uM
COc1cccc(N2CCN(C(=O)c3ccc(CS(=O)c4ccc(Cl)cc4)o3)CC2)c1 (stereo not shown) | -42%
COc1ccc(C(=O)NNC(=O)c2ccncc2)cc1[N+](=O)[O-] | 25.2%
Fc1ccc(C2=CCN(C(c3cccs3)c3nnnn3CCc3ccccc3)CC2)cc1 (stereo not shown) | -0.341%
Cc1ccc(S(=O)(=O)N2c3ccccc3CC2C)cc1 (stereo not shown) | 13.4%
COc1ccc(NC(=O)c2cc([N+](=O)[O-])ccc2N2CCCC2)cc1 | -1.73%
CSc1cccc(NC(=S)N2CCC(N(C)C(C)C)CC2)c1 | -16.2%
O=C(OCC1OC(n2ccc(=O)[nH]c2=O)C(Cl)C1O)c1ccccc1 (stereo not shown) | -9.37%
COC(=O)C1CCN(Cc2c(C(=O)N3C[C@@H](C)O[C@@H](C)C3)nc3ccc(Cl)cn23)CC1 | 21.1%
CC1CCc2c(sc(NC(=O)COC(=O)c3ccccc3NCc3ccco3)c2C#N)C1 (stereo not shown) | 7.34%
CCCC12CN3CCN(CC(C3)/C1=N\NC(=O)c1ccc(C(C)(C)C)cc1)C2 | -14.4%
COc1ccc(-c2cc(C(=O)Nc3ccccc3O)c3ccccc3n2)cc1 | 13.1%
CCOC(=O)c1ccc(NC(=O)C2CC(=O)N(c3ccc4c(c3)OCCO4)C2)cc1 (stereo not shown) | 10.7%
O=C(NCCOc1ccccc1)C1CCC(=O)N(CCc2ccc(Cl)cc2)C1 (stereo not shown) | -88.2%
Cc1nn2c(NCCN(C)C)c3c(nc2c1-c1ccccc1)CCC3 | -26.7%
Cc1cc(C)c(S(=O)(=O)/N=C2/C=C(Sc3ncn[nH]3)C(=O)c3ccccc32)cc1C | 18.2%
COc1ccc(NC(=O)Cn2nnc(-c3ccccc3NC(=O)c3ccco3)n2)cc1 | -12.8%
CCOC(=O)N1CCC(N2Cc3cccc(C(=O)NCc4ccc5c(c4)OCO5)c3C2=O)CC1 | -19.5%
COc1ccc(-c2nnc(SC(C)C(=O)NCc3ccc4c(c3)OCO4)n2Cc2ccco2)cc1 (stereo not shown) | -55.1%
O=C(Nc1ccc2c(c1)CCC2)Nc1ccc(F)cc1F | 15.5%
Cl.OCCN(CCO)CC(O)CN1c2ccccc2Sc2ccccc21 (stereo not shown) | -12.9%
COc1ccc2sc(-c3ccc(SC)cc3)c(C#CC(C)(C)O)c2c1 | 11.6%
COc1ccc(-c2cc3nc(-c4ccccc4)cc(N4CCC(O)CC4)n3n2)cc1 | -7.45%
